# In all, about 33,000 sequences were measured (“e-score”: median about -0.053, highest 2% from about 0.38 on). Many of the other results were omitted from the sample, so the highest values are more common in it than they were.
# Biological target: T1, SIX1 homeodomain (reference allele) (human, UniProt Q15475 108-198)
# T1 sequence: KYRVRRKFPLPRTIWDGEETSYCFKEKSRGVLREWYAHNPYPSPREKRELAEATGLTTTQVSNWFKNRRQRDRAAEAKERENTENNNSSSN
# Assay: universal protein binding microarray; Universal all-10-mer PBM (8x60K, AMADID 030236), 300 nM GST-tagged protein, Alexa Fluor 488 anti-GST; buffer, salt, pH and temperature not stated (as in Berger); high values mean tight binding
# Settings: protein: ivt; tags: N-terminal GST; dsDNA, one strand shown
# Method in brief: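 Duplicate protein binding microarrays (universal 'all 10-mer', 8×60K format) were incubated with GST-tagged homeodomains at 300 nM final concentration. Binding was quantified as 8-mer E-scores with the Universal PBM Analysis Suite.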
row,Sequence,binding signal [E-score]
1,CGTAACAC,0.205 ± 0.0442
2,ACTAATCC,0.228 ± 0.027
3,TGTATCAA,0.41 ± 0.0207
4,ATATACTC,0.354 ± 0.0664
5,AACATATA,0.235 ± 0.0646
6,TAGTGTGA,0.184 ± 0.00834
7,AGGTTTAT,0.199 ± 0.0561
8,CTCCGATA,0.314 ± 0.00415
9,CTTGATAC,0.442 ± 0.0251
10,AACTGATC,0.286 ± 0.0372
11,ATAATACA,0.302 ± 0.0417
12,ATCGGGTG,0.32 ± 0.0738
13,AGACCCGG,0.214 ± 0.0594
14,AGTATCCC,0.412 ± 0.00869
15,AGGGATCC,0.386 ± 0.0382
16,ATATGGGG,0.4 ± 0.0352
17,CCGGGATC,0.375 ± 0.0348
18,AGTATTGG,0.204 ± 0.0532
19,ACGGGATC,0.342 ± 0.0556
20,ATCTGCCC,0.182 ± 0.0131
21,AACGGATA,0.421 ± 0.0091
22,AAGTGGAT,0.182 ± 0.0178
23,CACCTATC,0.266 ± 0.0455
24,CTAGATGC,0.153 ± 0.0669
25,ATACGCGG,0.182 ± 0.0649

row,Sequence,binding signal [E-score]
1,AACGGGTA,0.159 ± 0.0738
2,ATCACCAG,0.166 ± 0.0324
3,ATCATACA,0.306 ± 0.0152
4,ATTGGGGG,0.152 ± 0.0367
5,ACCTATCG,0.236 ± 0.0191
6,GATCTGGC,0.295 ± 0.0253
7,GTGTCACA,0.375 ± 0.0203
8,ATCGGGGC,0.198 ± 0.0293
9,TACTGCAA,0.163 ± 0.0382
10,ATCGTGCC,0.192 ± 0.00267
11,ATAGTATA,0.29 ± 0.0405
12,AGGTGTTA,0.203 ± 0.0687
13,GCTGACAC,0.246 ± 0.0761
14,CCAACACC,0.291 ± 0.0364
15,GGACACCC,0.372 ± 0.033
16,CCCTATCA,0.429 ± 0.0145
17,GAGACGCC,0.155 ± 0.0256
18,ATACTCAG,0.35 ± 0.0154
19,TACACGGA,0.173 ± 0.0418
20,ATCCAGGG,0.236 ± 0.0104
21,AACGATCC,0.333 ± 0.0104
22,ACGCGATA,0.316 ± 0.0166
23,ACCCGGGT,0.377 ± 0.0364
24,CTATCGCA,0.186 ± 0.0165
25,ATCTCCCG,0.222 ± 0.0116

row,Sequence,binding signal [E-score]
1,ATACCGGA,0.381 ± 0.0112
2,ATACGTGC,0.358 ± 0.0375
3,AATACCAA,0.278 ± 0.0235
4,ATCAGTTA,0.182 ± 0.0174
5,CCTTGATA,0.317 ± 0.0459
6,CTCCAGGA,0.161 ± 0.0145
7,ATACGGTA,0.405 ± 0.0105
8,ATACACCG,0.398 ± 0.0351
9,GGGGACAC,0.161 ± 0.0585
10,TCCATCAA,0.168 ± 0.0474
11,GTGGACAC,0.182 ± 0.0385
12,AGACCGGA,0.157 ± 0.0691
13,CTATACCC,0.369 ± 0.00624
14,TAAGGATA,0.276 ± 0.0458
15,GTATTATA,0.377 ± 0.042
16,AGTATCCG,0.396 ± 0.0105
17,GGGCTCAC,0.268 ± 0.0467
18,AAACGATC,0.216 ± 0.065
19,ATACACGA,0.234 ± 0.00563
20,AGGGTATG,0.28 ± 0.0175
21,AAGTATCC,0.388 ± 0.0363
22,GGATACTA,0.371 ± 0.0235
23,GCGATCCC,0.395 ± 0.0154
24,ATACCGTA,0.391 ± 0.00392
25,TACCCGGA,0.332 ± 0.00363

row,Sequence,binding signal [E-score]
1,CGGATCAG,0.443 ± 0.0116
2,ATCACTGG,0.215 ± 0.00955
3,CGTCTCGC,0.167 ± 0.0173
4,AGATACCG,0.37 ± 0.00507
5,ATCATAAT,0.229 ± 0.0622
6,ACACCCGC,0.27 ± 0.0197
7,AGATCACC,0.317 ± 0.00333
8,AGATATTA,0.234 ± 0.119
9,CCAGGATA,0.38 ± 0.00746
10,ATACAAGA,0.239 ± 0.0188
11,CACTGATC,0.284 ± 0.00727
12,ATATCGCC,0.441 ± 0.0115
13,GATCATAA,0.306 ± 0.00493
14,CGTGATAG,0.244 ± 0.00391
15,AGCTCGAT,0.227 ± 0.00607
16,ATACACAT,0.289 ± 0.00303
17,CTGACACC,0.468 ± 0.0134
18,CCGATAAC,0.239 ± 0.00451
19,CGATGATC,0.379 ± 0.019
20,ATGCATCA,0.198 ± 0.0685
21,ATGTATAA,0.154 ± 0.0486
22,CTCTACAC,0.163 ± 0.00511
23,AACGATAG,0.175 ± 0.0167
24,TATCACGA,0.373 ± 0.0201
25,ATACAGTC,0.163 ± 0.00378

row,Sequence,binding signal [E-score]
1,GCTATCCA,0.204 ± 0.0406
2,GATGGGTA,0.223 ± 0.0133
3,GTATCGCA,0.431 ± 0.0148
4,CCGTGATC,0.364 ± 0.0193
5,GCGGATGA,0.171 ± 0.0144
6,CGATCTGA,0.30169 ± 0.000148
7,GTGGTGTA,0.286 ± 0.0221
8,GGTCATGA,0.169 ± 0.033
9,GAGTGATC,0.336 ± 0.0148
10,ATCGGGCC,0.188 ± 0.0382
11,GACGATCC,0.387 ± 0.0391
12,ATGATATG,0.472 ± 0.0175
13,CTCATACC,0.171 ± 0.00583
14,AGGATCCC,0.379 ± 0.00668
15,AGCCATCG,0.173 ± 0.0382
16,CGAAGATA,0.325 ± 0.0496
17,ATACTAAC,0.243 ± 0.00453
18,ATATCGTA,0.402 ± 0.0509
19,CGATCTCC,0.31 ± 0.00569
20,CTAATCTC,0.175 ± 0.0194
21,GATTGAGA,0.151 ± 0.0232
22,GCAGTATA,0.205 ± 0.0152
23,TGGGATAA,0.176 ± 0.0405
24,AGCGGATC,0.375 ± 0.0283
25,CATACACC,0.256 ± 0.0714

row,Sequence,binding signal [E-score]
1,CTCGATCC,0.325 ± 0.0557
2,ACACGGTA,0.188 ± 0.0434
3,CAGGATCG,0.297 ± 0.0493
4,CGATGGAG,0.167 ± 0.00841
5,CGTATAAC,0.204 ± 0.0505
6,ACATGAGA,0.183 ± 0.0219
7,AAGACGAT,0.17 ± 0.0796
8,AGCGATAG,0.209 ± 0.0329
9,GTATAGTA,0.285 ± 0.0663
10,GAGTATAA,0.179 ± 0.136
11,GATAATGC,0.16 ± 0.00226
12,AGTATCGC,0.435 ± 0.0231
13,GGTGTCTA,0.35 ± 0.0308
14,AAGAGTAT,0.277 ± 0.117
15,ACAGATCC,0.288 ± 0.0336
16,GAATACTC,0.155 ± 0.0382
17,AATACTTG,0.151 ± 0.0521
18,CGATCCCG,0.332 ± 0.04
19,GATACATA,0.398 ± 0.0255
20,GATATAGA,0.318 ± 0.034
21,GTGTCAGA,0.29 ± 0.0236
22,TAAGTATA,0.218 ± 0.0666
23,GATCACGC,0.317 ± 0.0237
24,AGTATCAA,0.444 ± 0.0435
25,TATCCCAA,0.329 ± 0.0116

row,Sequence,binding signal [E-score]
1,CCGATACC,0.478 ± 0.00955
2,CTGGTATA,0.255 ± 0.0119
3,ACGTGATC,0.302 ± 0.0538
4,CGCTATCC,0.339 ± 0.0225
5,GATCGGCA,0.211 ± 0.0237
6,ACCTTATA,0.17 ± 0.0678
7,GATCCACA,0.335 ± 0.0765
8,ATCACATG,0.269 ± 0.0277
9,GTATCCAC,0.3951 ± 0.00369
10,ACTATCTA,0.154 ± 0.0178
11,ATCACCTG,0.33 ± 0.0102
12,AACCCGAT,0.25 ± 0.0182
13,CCCGATCC,0.366 ± 0.0566
14,GGGTGAGA,0.172 ± 0.0545
15,GTATATTA,0.267 ± 0.0332
16,GCCCGATA,0.33 ± 0.0332
17,GACCTATC,0.269 ± 0.00861
18,AAGGGTAT,0.41 ± 0.0209
19,CGATGAGA,0.191 ± 0.0564
20,CGACACCG,0.427 ± 0.0217
21,TACATCCA,0.156 ± 0.0562
22,AAATATCC,0.271 ± 0.0279

# Source: paper PMC10668032, “Altered binding affinity of SIX1-Q177R correlates with enhanced WNT5A and WNT pathway effector expression in Wilms tumor”
